Results with a measured potency or affinity are listed apart. Active and inactive are the calls of the source. The rule behind the calls is not given here.

This experiment can be described thus: P. falciparum ATP4 D1247Y mutant growth inhibitors, dose response, NITD609-resistant line, SYBR Green, dry powder (AID 1159571). The note with it: series mostly up to 19.5 µM.
For `COc1cccc(C#Cc2ccc([C@H]3[C@@H](CO)N(C(=O)c4ccccn4)[C@H]3C#N)cc2)c1`, the outcome was inactive. Regarding `COc1ccc(S(=O)(=O)Nc2ccc3c(c2)CC(=O)N([C@@H](C)CO)C[C@H](C)[C@H](CN(C)S(=O)(=O)c2ccc(OC)cc2)O3)cc1`, the molecule was called inactive. Turning to `Cc1ccccc1-c1ccccc1[C@H]1[C@@H](C#N)N(C(=O)c2ccccc2)[C@@H]1CO`, the outcome was inactive.

In the case of `C[C@@H]1CN([C@H](C)CO)C(=O)c2cccc(NC(=O)c3ccc(-c4nccs4)cc3)c2O[C@H]1CN(C)Cc1ccc(C(F)(F)F)cc1`, the call was inactive.

Turning to `O=C(NC[C@@H]1CC[C@H]2[C@H](CN2Cc2cc(-c3ccccc3)on2)O1)c1ccc2c(c1)OCO2`, the call was inactive.

Values taken from PubChem BioAssay AID1159571 (Broad Institute, 2015).
